Among the data in PubChem BioAssay AID680 (PCMD, 2007) are inhibition values, retold here.

Structures are written as SMILES. The campaign covered roughly 62,000 compounds. About 120 (0.19%) were called active. This is one part of a sample in which actives are shown more often than they occur. Values without a mark were called inactive. Cut-off read from the data, not from the text of the source: active = inhibition above about 20% (passing the limit was not always enough); inactive = the rest.

As usually defined, the inhibition is the change of the read-out against control, counted positive when it falls.

The target of this test is Coagulation factor XI (Homo sapiens) (UniProt P03951). In words: human factor XIa inhibition by mixtures – biochemical, 10-compound mixtures, primary screen (AID 680).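 Note: each value is inhibition by a whole ten-compound pool holding the compound; 0% = enzyme with no mixture and 100% = wells lacking enzyme.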 As to conditions: purified FXIa, fluorogenic substrate, pooled mixtures; at 5 µM; stronger effect = higher value.
Coagulation factor XI (Homo sapiens), sequence (P03951 19-387 limits assumed): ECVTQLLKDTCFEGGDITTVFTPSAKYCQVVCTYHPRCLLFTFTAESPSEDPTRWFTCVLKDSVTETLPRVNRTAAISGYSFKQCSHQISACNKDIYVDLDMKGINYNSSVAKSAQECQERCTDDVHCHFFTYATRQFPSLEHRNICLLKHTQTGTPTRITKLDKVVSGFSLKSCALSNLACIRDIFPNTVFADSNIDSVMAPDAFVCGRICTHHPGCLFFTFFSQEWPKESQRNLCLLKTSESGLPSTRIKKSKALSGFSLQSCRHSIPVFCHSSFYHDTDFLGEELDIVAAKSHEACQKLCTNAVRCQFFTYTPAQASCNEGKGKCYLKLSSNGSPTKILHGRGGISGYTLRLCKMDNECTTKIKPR
Coagulation factor XI (Homo sapiens), sequence (P03951 388-625 limits assumed): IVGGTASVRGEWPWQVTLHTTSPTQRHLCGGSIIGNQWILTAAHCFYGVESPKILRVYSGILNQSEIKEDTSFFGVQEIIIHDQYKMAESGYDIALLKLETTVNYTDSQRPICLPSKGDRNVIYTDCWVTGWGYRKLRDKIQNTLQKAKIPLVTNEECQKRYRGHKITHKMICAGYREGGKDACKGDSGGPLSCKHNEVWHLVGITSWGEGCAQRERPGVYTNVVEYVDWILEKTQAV
`COC(C)(C)[C@]12CC(O)(C(C)C)ON1[C@H]1CCCCC1N2O` (some centres not stated): the inhibition was -9.49%.

For `Fc1ccc(-c2nnc(CSc3nnc(-c4ccc5c(c4)OCO5)o3)o2)cc1`, the inhibition was 0.485%.

As to `O=C(Nc1ccc(-c2nnc(-c3ccccc3)o2)cc1)C1CCCO1` (configuration not stated), the inhibition is 9.26%.

For the compound `CCOC(=O)C1CCN(C(=O)COc2cc(C)c(Br)c(C)c2)CC1`, the inhibition was -1.91%.

`COC(=O)c1c(NC(=O)c2cccs2)sc2c1CCCC2`: the inhibition is 5.01%.

With `O=C(Cn1nc(Cc2cccnc2)c2ccccc2c1=O)NCC1CCCO1` (configuration not stated), the inhibition was 1.16%.

For the compound `CCOC(=O)c1c(C)nc(-c2ccccc2)nc1NC(=O)C(C)C`, the inhibition was 5.54%.

Regarding `Cc1cc(C)cc(N(CC(=O)NCC2CCCO2)S(=O)(=O)c2c(C)noc2C)c1` (configuration not stated), the inhibition is 12.7%.

Turning to `CCOC(=O)C1CCN(C(=O)Cc2c(C(=O)O)[nH]c3ccccc23)CC1`, the inhibition is 6.1%.

Turning to `O=C(NCCCN1CCN(c2ccccc2F)CC1)C1CCC(=O)N1C1CCCCC1` (configuration not stated), the inhibition is 0.475%.

Consider `COc1cc(=O)[nH]c(=O)n1C(=O)Cc1ccccc1`, for which the inhibition is 2.34%.

`O=C(NC1CCCCC1)N1CCc2[nH]c3ccccc3c2C1`: the inhibition was 7.75%.

As to `Cc1nc2nc3c(cn2n1)C(=O)CC(c1ccccc1)C3` (configuration not stated), the inhibition is 1.31%.

As for `Cc1cc(C)c2c(n1)nn1c(-n3ccnc3)cc(C)nc21`, the inhibition is 4.82%.

In the case of `CCC(=O)Nc1ccc(C(=O)CSc2nnc(CNc3ccc(Cl)cc3)o2)cc1OC`, the inhibition was 1.04%.

On to `CCOC(=O)N1CCC(O)(c2cc(C)c(C)cc2C)CC1`, for which the inhibition is 9.28%.

In the case of `CCC(C)Sc1nnc(-c2c[nH]c3ccccc23)n1CCOC` (configuration not stated), the inhibition was 4.33%.

For the compound `N=c1c2c3c(sc2ncn1CCCN1CCOCC1)CCCCC3`, the inhibition was 42.3%.

Turning to `CCOC(=O)c1sc(/N=C/Nc2nc(C)c(C(=O)OCC)s2)nc1C`, the inhibition was 5.51%.

`Cc1oc(-c2cccc(Cl)c2)[n+]([O-])c1C`: the inhibition is 1.39%.

Take `Cc1cccc(Cn2c(N3CCN(c4ccccc4)CC3)nc3c2c(=O)n(C)c(=O)n3C)c1`: the inhibition was -1.79%.

As to `CC(=O)NC(C)(C)C1CC=C(C)/C(=N\O)C1` (configuration not stated), the inhibition is 6.99%.

With `Cc1sc2c(c1C)c(=O)n(-c1ccccc1)c1nncn21`, the inhibition was 0.14%.

Regarding `COc1ccc(CCNC(=O)C2CCCN(Cc3nc(-c4cccc(Cl)c4)oc3C)C2)cc1OC` (configuration not stated), the inhibition was 10.1%.

As to `O=C1OC(NC(=O)c2ccccc2)C(N2CCOCC2)=C1Cl` (configuration not stated), the inhibition is 1.5%.

Regarding `CCOC(=O)NC(C(F)(F)F)(C(F)(F)F)P(=O)(c1ccccc1)c1ccccc1`, the inhibition was 22.6% (active).

As to `COc1ccc(C)cc1NC(=O)CSc1nc(SC)ns1`, the inhibition is 6.14%.

Regarding `O=C(O)c1ccc(F)c(S(=O)(=O)Nc2ccccc2)c1`, the inhibition was 7.12%.

For `CCSc1nc2c(c(=O)[nH]1)C(c1cccnc1)C(C(=O)OC(C)C)=C(C)N2` (configuration not stated), the inhibition was 7.07%.

`CCc1c(C)nc2ncnn2c1N1CCC(C(=O)NCc2ccc3c(c2)OCO3)CC1`: the inhibition is 8.05%.

`COC(=O)CN(c1cccc(C(C)=O)c1)S(C)(=O)=O`: the inhibition is 2.59%.

`COc1ccc(CCNC(=O)CSc2nnc(CNC(=O)c3cccs3)o2)cc1OC`: the inhibition is 4.31%.

As to `CCc1ccc(-c2nnn(Cc3nc4ccccc4s3)n2)cc1`, the inhibition is 9.76%.

On to `Cc1csc(NC(=O)NC2(C(F)(F)F)Oc3ccccc3O2)n1`, for which the inhibition was 0.345%.

For `O=C(CSc1nc2c(cnn2-c2ccc(F)cc2)c(=O)[nH]1)N1CCCCCC1`, the inhibition is 2.05%.

`CCN1C(=O)/C(=C2\SC(N3CCCCC3)=NC2=O)c2ccccc21`: the inhibition is -7.47%.

For the compound `CCn1cc(C(=O)N2CCN(C3CCCCC3)CC2)c2cc(OC)c(OC)cc2c1=O`, the inhibition was 4.42%.

`Cc1cccc(NC(=O)CSC(N)=O)c1C`: the inhibition was 4.87%.

For the compound `Cc1ccc(S(=O)(=O)N2CCCC2C(=O)NCc2ccco2)cc1` (configuration not stated), the inhibition is 3.07%.

As to `CCOC(=O)Cn1c(N)c(C(=O)OC)sc1=S`, the inhibition was -0.995%.

Regarding `O=C(Nc1nnc(CCc2ccccc2)s1)C1CCCO1` (configuration not stated), the inhibition was 21.3% (active).

As for `O=C(CSc1nnc(-c2ccncc2)n1C1CCCCC1)Nc1ccccc1`, the inhibition was 8.47%.

As to `CCN(CC)CCN1C(=O)C(=O)/C(=C(/O)c2ccccc2)C1c1ccccc1F` (configuration not stated), the inhibition was 4.21%.

On to `O=S(=O)(NCCNS(=O)(=O)c1ccccc1)c1ccccc1`, for which the inhibition was -3.77%.

As for `N#Cc1nc(Cc2cccc3ccccc23)oc1NCc1ccc2c(c1)OCO2`, the inhibition is 3.7%.

In the case of `CC(C)(C)n1c(=O)[nH]c2c(c1=O)CCC2`, the inhibition is 5.49%.

Regarding `O=C(Cn1cnc2c(cnn2-c2ccc(F)cc2)c1=O)NCCc1ccccc1`, the inhibition was -10.3%.

Consider `COc1ccc(C2N=C(N)N=C(N)N2c2ccccc2)cc1OC` (configuration not stated), for which the inhibition is 1.53%.

As for `COc1ccccc1-c1cc(C(=O)N2CCCCC2)no1`, the inhibition was 3.06%.

On to `O=C(c1cccc(C(=O)N2CCN(c3ccc(F)cc3)CC2)c1)N1CCN(c2ccc(F)cc2)CC1`, for which the inhibition is 0.53%.

Take `CC(C)CCNC(=O)CCNS(=O)(=O)c1ccc(Cl)cc1`: the inhibition was 6.13%.

Take `CC(C)(C)NC(=O)C(c1ccncc1)N(C(=O)CNC(=O)c1ccco1)c1ccc2c(c1)OCO2` (configuration not stated): the inhibition was 8.32%.

As for `Cc1ccc(-c2csc3nnc(SCC(=O)NCc4ccco4)n23)cc1`, the inhibition is 25.9% (active).

As to `Cn1c(-c2ccc(F)cc2)cnc1SCC(=O)NCc1ccco1`, the inhibition is -1.83%.

As for `CCCCN(C)C(=O)C1CCN(Cc2ccccn2)CC1`, the inhibition was -2.55%.

Regarding `O=C1CSC(c2cccc(F)c2)N1c1ccccc1F` (configuration not stated), the inhibition was 1.83%.

As to `Cc1cc(NC(=O)CN2CCCCC2C)nc2c1c(=O)oc1ccccc12` (configuration not stated), the inhibition was 11.6%.

Take `C=C(C)COc1ccc(-c2n[nH]c(C)c2-c2ccccc2OC)c(O)c1`: the inhibition was 21.4% (active).

Take `CCn1c(SCCC(C)C)nnc1-c1c[nH]c2ccccc12`: the inhibition was 27.8% (active).

With `O=C(OC(C(=O)NC1CCCC1)c1ccc(F)cc1)c1ccno1` (configuration not stated), the inhibition is 7.23%.

As to `CN1CCN(C(=O)c2ccc(NS(=O)(=O)c3ccccc3)cc2)CC1`, the inhibition is 1.27%.

For `CCOc1ccccc1NC(=O)C1CCN(S(=O)(=O)c2c(C)nn(C)c2C)CC1`, the inhibition was 9%.

For the compound `CN1CCN(c2cc(=O)n(-c3ccc(Cl)cc3)c(=O)[nH]2)CC1`, the inhibition was -10.3%.

As for `C=CCN(c1ccc(C(N)=O)cc1)S(C)(=O)=O`, the inhibition is 9.34%.

`CC(C)c1nnc(NC(=O)C2CCCN2S(=O)(=O)c2ccc(Cl)cc2)s1` (configuration not stated): the inhibition is 9.37%.

As to `Cc1ccc(S(=O)(=O)N(C)CC(=O)N2CCc3ccccc32)cc1`, the inhibition was 4.38%.

Regarding `COc1ccc(N2CCN(C(=O)CSc3nnc4ncccn34)CC2)cc1`, the inhibition is 3.9%.

On to `Cn1c(=NC(=O)c2cnccn2)sc2ccccc21`, for which the inhibition was 5.25%.

On to `CCc1ccccc1NC1c2ccccc2C(=O)N1c1cccnc1` (configuration not stated), for which the inhibition is -0.145%.

For `CCc1ccccc1N(CC(=O)N1CCN(c2ccccc2F)CC1)S(C)(=O)=O`, the inhibition is 9.44%.

On to `Cc1cc(C)c(C#N)c(SCc2[nH]nc3c2C(c2ccccc2)C(C#N)=C(N)O3)n1` (configuration not stated), for which the inhibition is 1.67%.

Turning to `CCNc1nc(NCC)nc(N(C)n2cnnc2)n1`, the inhibition was -3.07%.

Take `CC1COC2C(O1)N(S(C)(=O)=O)CCN2S(C)(=O)=O` (configuration not stated): the inhibition is 1.71%.

Turning to `CCN(c1ccccc1)S(=O)(=O)c1ccc(N)cc1`, the inhibition is 0.065%.

Take `Cc1ccc(C(=O)O)cc1S(=O)(=O)NCC1CCCO1` (configuration not stated): the inhibition was 8.82%.

As to `COc1cccc(Nc2ncccc2C(=O)O)c1`, the inhibition is 5.89%.

As for `COc1ccc(Cn2c(=O)sc3ccccc32)cc1OC`, the inhibition was -0.795%.

On to `O=C(CSc1nnc(-c2ccco2)n1Cc1ccccc1)NC(=O)NCc1ccco1`, for which the inhibition was 2.1%.

Regarding `O=S(=O)(c1cccc(-c2nnc(SC(F)F)n2-c2ccccc2)c1)N1CCCCC1`, the inhibition is 6.38%.

Consider `CCc1nnc(NC(=O)c2cccs2)s1`, for which the inhibition was 5.55%.

Take `O=C(O)CN(Cc1ccco1)S(=O)(=O)c1ccccc1`: the inhibition is 2.68%.

As to `CC(C)(C)c1csc(NC2=NS(=O)(=O)c3ccccc32)n1`, the inhibition is 0.915%.

In the case of `COc1ccc(Cc2nnc(NS(=O)(=O)Cc3ccccc3)s2)cc1`, the inhibition was 10.4%.

Take `CCOc1ccc(N=C2SC(C(=O)O)CC(=O)N2C)cc1` (configuration not stated): the inhibition was -15.5%.

As to `CCOCCOC(=O)C1=C(C)N(C)C(=O)NC1c1ccccc1F` (configuration not stated), the inhibition is 5%.

On to `CCOC(=O)C(C(=O)OCC)C(C#N)c1ccccc1` (configuration not stated), for which the inhibition was 3.99%.

For the compound `COc1ccc(CCN2CNc3c(c(=O)n(C)c(=O)n3C)C2)cc1OC`, the inhibition was 10.4%.

On to `COc1ccc(-c2c(C)nn3c(N4CCC(C(=O)N5CCCCC5)CC4)cc(C)nc23)cc1OC`, for which the inhibition was 8.56%.

Regarding `COc1ccccc1Cn1c(=S)[nH]c2cc(C(=O)N3CCN(C)CC3)ccc2c1=O`, the inhibition is 5.3%.

For the compound `COc1ccc(CCN2C(=O)c3[nH]nc(-c4ccccc4O)c3C2c2ccc(C)cc2)cc1OC` (configuration not stated), the inhibition was 8.98%.

For `C[N+](C)(C)CCOP(=O)([O-])OC[C@H](O)CO`, the inhibition was 4.21%.

On to `Cc1cc(NC(=O)CCC(=O)N(c2ccccc2)C(C(=O)NC2CCCC2)c2ccncc2)no1` (configuration not stated), for which the inhibition is 10%.

Take `COc1ccc(Cc2nnnn2CC(=O)O)cc1`: the inhibition was 3.18%.

As for `COc1ccc(-c2n[nH]c(C)c2-c2ccc(OC)c(OC)c2)c(O)c1`, the inhibition is 5.75%.

For `O=c1c(-c2ccccc2)coc2c(CN3CCOCC3)c(O)ccc12`, the inhibition is -0.725%.

Consider `O=C(Cn1nnc(-c2ccc(CN3CCOCC3)cc2)n1)NC1CCCCC1`, for which the inhibition is 4.01%.

Turning to `COC(=O)[C@@H](NC(=O)NCc1cccc(OC)c1)C(C)C`, the inhibition is -1.25%.
